The text below walks through data of publication PMC4552634, “A New Set of Chemical Starting Points with Plasmodium falciparum Transmission-Blocking Potential for Antimalarial Drug Discovery” (PLoS ONE, 2015).

Screen size: about 13,000 compounds; about 3,200 (25%) showed an effect of 50% or more. Some of the results follow.

The subject of this test is P. falciparum stage V gametocytes. Also noted: BacTiter-Glo ATP luminescence viability of purified stage V gametocytes in 384-well plates, per cent inhibition versus DMSO. To be noted: 48 h, 5 µM; inhibitor.
For `COC(=O)c1ccc(NC(=O)Nc2ccc(Cn3ncc(N4CCCNCC4)c(Cl)c3=O)cc2)cc1` [TCMDC-133315], the “% Inhibition” value was found to be -30.5%.
Then `O=C(Nc1ccc(Cl)cc1)c1ccc(CN2CCCN(Cc3ccccc3)CC2)cc1` [TCMDC-136401], with -26.98%.
Turning to `O=C(O)C(F)(F)F.OCC1CCN(Cc2cccc(-c3ccc(-c4nc5cc(C(F)(F)F)ccc5[nH]4)s3)c2)CC1` [TCMDC-133126], the “% Inhibition” value was 5.885%.
Then `Cc1cnc(NC(=O)c2cn(-c3ccccc3)nc2-c2cccs2)s1` [TCMDC-124433], with 10.72%; and `CC(C)Cn1c(Sc2ccc(C#N)c([N+](=O)[O-])c2)nnc1-c1cccs1` [TCMDC-135575], with 26.53%.
Then `CC(C)CC(=O)NC1CCN(Cc2c(-c3cccs3)nc3ccccc3c2C(=O)N[C@@H](C)C2CCCCC2)CC1` [TCMDC-141791], with -23.57%.
Then `CC(C)c1ccc(CN2CCC(CNC(=O)c3cc(-c4cccc(F)c4)cs3)C2)cc1` (centres unmarked) [TCMDC-134437], with 107.7%.
Take `Cc1ccccc1Cn1c(CN2CCC(C(=O)NC3CC3)CC2)cc2ccccc21` [TCMDC-134259]: the “% Inhibition” value is reported as 50.21%.
For the molecule `Cn1c(NC(=O)C2CCCN(C(=O)c3ccc(O)c(-c4ccc(Cl)c(Cl)c4)c3)C2)nc2ccccc21` (stereo not drawn) [TCMDC-140896], the “% Inhibition” value is reported as 30.61%.
The figure for `CCc1ccc(C2CCN(CCCCNC(=O)c3ccc(-c4ccc(Cl)cc4)cc3)CC2)c(O)c1` [TCMDC-138548] is 18.22%; for `O=C(/C=C/c1ccc(Cl)c(Cl)c1)N1CCC(CN2CCC(Cc3nc4ccccc4[nH]3)CC2)CC1` [TCMDC-140119] it is 26.7%.
The figure for `COc1ccc(Oc2ccc(Nc3ccnc4ccc(C(F)(F)F)cc34)cc2)cc1OC` [TCMDC-138310] is -11.17%; for `O=C(Nc1ccncc1)c1cc(C(=O)Nc2ccncc2)cc([N+](=O)[O-])c1` [TCMDC-125671] it is 89.24%; for `Cc1ccc(NC(=O)Nc2ccc(Cl)cc2)cc1-c1cccc(C(=O)Nc2ccc(F)cc2)c1` [TCMDC-133591] it is -12.79%.
Then `CCn1ccc2c(N3CCCS3(=O)=O)cc(C(=O)N[C@@H](Cc3ccccc3)[C@H](O)CNC(C)(C)CCCC(C)C)cc21` [TCMDC-135312], with 65.79%; and `CCN(CC)CCN(Cc1ccc(-c2ccc(C(F)(F)F)cc2)cc1)C(=O)Cn1c(CCc2cccc(F)c2F)cc(=O)c(C)c1C` [TCMDC-141148], with 40.01%; and `CC1(C(=O)Nc2ccc([N+](=O)[O-])cc2O)CC2c3ccccc3C1c1ccccc12` (centres unmarked) [TCMDC-124076], with -1.633%.
With `CCOc1ccc(-c2nc(NC(=O)Cc3cccc(OC)c3)sc2C)cc1` [TCMDC-123618], the “% Inhibition” value turned out to be -21.09%.
The figure for `O=S(=O)(Nc1ccc(CCN2CCC(N3CCCCC3)CC2)cc1)c1cccc(C(F)(F)F)c1` [TCMDC-134090] is 84.05%.
The figure for `O=C(Nc1ccc(Cl)cc1)c1ccc(CN2CCCN(Cc3ccc(F)cc3)CC2)cc1` [TCMDC-136408] is 63.43%; for `COc1ccc2nc3cc(Cl)ccc3c(NCCNCC(O)CO)c2n1` (centres unmarked) [TCMDC-137938] it is 74.53%; for `CC(C)N=C(N)NN=Cc1ccc(Cl)c(Cl)c1` [TCMDC-138131] it is -38.45%.
The figure for `O=C(Nc1ccccc1)OCCOc1ccc(CC2SC(=O)NC2=O)cc1` (centres unmarked) [TCMDC-131642] is 13.3%; for `O=[N+]([O-])c1ccc(-c2nc3cc(C4=NC5CCCCC5N4)ccc3[nH]2)cc1` (centres unmarked) [TCMDC-137220] it is 5.239%.
For `CS(=O)(=O)CCNCc1cc(-c2cc3ncnc(Nc4ccc(OCc5cccc(F)c5)c(Cl)c4)c3s2)cs1` [TCMDC-138726], the “% Inhibition” value stood at -0.4482%.
Then `CC(=O)C1(c2ccccc2)CCN(CCC2(c3ccc(Cl)c(Cl)c3)CN(C(=O)Nc3cccc(C(F)(F)F)c3)CCO2)CC1` (centres unmarked) [TCMDC-135342], with 34.05%; and `CN(CCc1ccccc1)c1ncc(-c2cccc(CNCCC3CCCN3C)c2)cn1` (centres unmarked) [TCMDC-133143], with 92.22%; and `COc1ccc2nccc([C@@H](O)CN3CCC(NCc4cc5ccccc5s4)CC3)c2c1` [TCMDC-140684], with 1.924%.
On to `CN(C)c1ccc(-c2csc(C(=O)NCC3CCN(CCC(C)(C)C)C3)c2)cc1` (centres unmarked) [TCMDC-134427], for which the “% Inhibition” value came to 60.6%.
`CCCCCCCC1=NN2C(=N)C(=Cc3cc(Br)c(OCc4ccc(F)cc4)c(OCC)c3)C(=O)N=C2S1` [TCMDC-124035]: the “% Inhibition” value is 8.522%.
As for `NS(=O)(=O)c1ccc(CNc2ccc3ncc(-c4ccc(Cl)cc4)n3n2)cc1` [TCMDC-136686], the “% Inhibition” value is given as 45.42%.
The figure for `COc1c(CNCCCCCCNCc2c(OC)c(OC)c3ccccc3c2OC)c(OC)c2ccccc2c1OC` [TCMDC-137837] is 111.1%; for `C=CCN1C(=O)c2[nH]nc(-c3cc(C)c(C)cc3O)c2C1c1cccc(Br)c1` (stereo not drawn) [TCMDC-124621] it is 9.594%.
Then `Cc1cccc(NC(=O)Nc2cccc(-c3ccc(-c4nc5ccc(C(F)(F)F)cc5[nH]4)cc3)c2)c1` [TCMDC-133305], with 4.928%.
For the molecule `COC(=O)Cn1c2ccccc2c2c(N)c(C(=O)OC)c(C)nc21` [TCMDC-131562], the “% Inhibition” value came to 7.659%.
The figure for `O=c1[nH]c(Cc2ccccc2)nc2ccc(Cl)cc12` [TCMDC-123986] is 41.17%; for `Cc1cccc2[nH]c(-c3cccc(-c4cccc(NC(=O)Nc5ccccc5)c4)c3)nc12` [TCMDC-133152] it is -23.55%.
Then `c1ccc(C2CCN(Cc3ccc(-c4c[nH]c5nc(NC6CCCC6)ncc45)cc3)CC2)cc1` [TCMDC-133772], with -64.75%.
